# Assay results from publication PMC7862700, “An all-to-all approach to the identification of sequence-specific readers for epigenetic DNA modifications on cytosine”.
# Tests used:
# Assay in all cases: DAPPL (digital affinity profiling via proximity ligation, sequencing); 10 mM Tris-HCl pH 7.5, 50 mM NaCl, 1 mM DTT, 4% glycerol, room temperature, 30 min; GST-TFs on glutathione beads, 16-mer random dsDNA library, 0.1% formaldehyde crosslink after washing; high values mean tight binding
# Conditions in all cases: protein: recombinant; tags: N-terminal GST; dsDNA, one strand shown
# ETV2 = molecular target: T1, ETV2 (Homo sapiens, UniProt O00321 1-342)
# T1 sequence: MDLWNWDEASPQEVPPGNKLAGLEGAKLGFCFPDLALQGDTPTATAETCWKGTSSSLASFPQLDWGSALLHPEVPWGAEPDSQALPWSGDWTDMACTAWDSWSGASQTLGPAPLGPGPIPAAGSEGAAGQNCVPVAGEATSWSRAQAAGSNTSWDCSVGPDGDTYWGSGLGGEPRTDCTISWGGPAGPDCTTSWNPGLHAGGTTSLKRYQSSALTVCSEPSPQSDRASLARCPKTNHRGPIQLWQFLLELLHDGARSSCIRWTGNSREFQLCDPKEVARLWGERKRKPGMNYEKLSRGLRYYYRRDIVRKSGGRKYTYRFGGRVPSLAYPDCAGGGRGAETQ
# Outline: (§1)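 Yeast served to express human transcription factors as GST fusions, which were then captured on glutathione beads and labelled with DNA barcodes. Pooled with a tag-only sample, they were incubated with 200 nmole of a 16-mer random double-stranded DNA library for 30 min at room temperature in Tris/NaCl/DTT/glycerol buffer, washed, crosslinked with 0.1% formaldehyde, ligated by proximity, amplified by PCR and sequenced. Dividing each hexamer's read frequency for a factor by its frequency for the tag-only sample gives the binding signal.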
# ELF3 = molecular target: T2, ELF3 (Homo sapiens, UniProt P78545 1-371)
# T2 sequence: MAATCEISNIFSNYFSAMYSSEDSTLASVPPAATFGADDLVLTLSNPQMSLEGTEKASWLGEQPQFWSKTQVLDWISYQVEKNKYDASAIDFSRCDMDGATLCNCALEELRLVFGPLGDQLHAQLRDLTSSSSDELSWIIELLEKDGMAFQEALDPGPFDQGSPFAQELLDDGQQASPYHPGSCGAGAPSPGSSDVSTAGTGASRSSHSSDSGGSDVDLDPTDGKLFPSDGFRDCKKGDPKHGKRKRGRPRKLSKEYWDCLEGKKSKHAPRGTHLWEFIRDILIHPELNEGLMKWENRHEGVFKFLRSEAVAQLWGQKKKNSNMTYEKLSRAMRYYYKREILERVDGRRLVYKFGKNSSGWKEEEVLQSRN
# Outline: as §1
# ETV1 = ETV1 (Homo sapiens, UniProt P50549 1-477)
# Chain of ETV1 (P50549 whole entry): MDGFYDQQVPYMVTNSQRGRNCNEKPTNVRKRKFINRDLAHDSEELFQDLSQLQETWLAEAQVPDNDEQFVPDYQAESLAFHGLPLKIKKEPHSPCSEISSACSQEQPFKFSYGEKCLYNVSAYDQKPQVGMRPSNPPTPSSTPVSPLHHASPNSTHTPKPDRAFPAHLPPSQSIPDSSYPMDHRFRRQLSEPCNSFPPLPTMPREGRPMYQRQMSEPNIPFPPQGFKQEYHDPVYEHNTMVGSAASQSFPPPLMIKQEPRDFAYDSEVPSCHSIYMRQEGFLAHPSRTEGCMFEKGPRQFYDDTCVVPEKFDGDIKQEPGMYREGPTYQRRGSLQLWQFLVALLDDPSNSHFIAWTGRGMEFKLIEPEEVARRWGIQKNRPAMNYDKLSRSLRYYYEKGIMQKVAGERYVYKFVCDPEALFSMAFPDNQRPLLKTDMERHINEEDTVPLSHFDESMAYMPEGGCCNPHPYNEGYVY
# Outline: as §1
# ERF = molecular target: T3, ERF (Homo sapiens, UniProt P50548 1-548)
# T3 sequence: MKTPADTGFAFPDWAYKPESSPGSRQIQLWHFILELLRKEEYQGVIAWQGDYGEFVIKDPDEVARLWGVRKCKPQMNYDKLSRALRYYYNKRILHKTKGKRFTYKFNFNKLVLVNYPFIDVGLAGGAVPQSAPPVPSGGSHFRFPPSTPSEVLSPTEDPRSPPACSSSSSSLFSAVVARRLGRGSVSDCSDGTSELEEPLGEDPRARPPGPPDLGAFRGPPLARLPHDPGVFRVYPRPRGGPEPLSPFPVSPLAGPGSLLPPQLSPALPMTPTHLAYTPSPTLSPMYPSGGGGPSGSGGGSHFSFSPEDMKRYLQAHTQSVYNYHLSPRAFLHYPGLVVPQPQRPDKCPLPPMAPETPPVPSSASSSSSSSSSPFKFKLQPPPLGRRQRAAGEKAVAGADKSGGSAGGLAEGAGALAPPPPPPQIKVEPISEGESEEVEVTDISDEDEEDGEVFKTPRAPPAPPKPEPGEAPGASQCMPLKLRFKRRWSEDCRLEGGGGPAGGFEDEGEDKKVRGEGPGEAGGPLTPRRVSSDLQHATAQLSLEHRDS
# Outline: as §1
# ETV3L = molecular target: T4, ETV3L (Homo sapiens, UniProt Q6ZN32 1-361)
# T4 sequence: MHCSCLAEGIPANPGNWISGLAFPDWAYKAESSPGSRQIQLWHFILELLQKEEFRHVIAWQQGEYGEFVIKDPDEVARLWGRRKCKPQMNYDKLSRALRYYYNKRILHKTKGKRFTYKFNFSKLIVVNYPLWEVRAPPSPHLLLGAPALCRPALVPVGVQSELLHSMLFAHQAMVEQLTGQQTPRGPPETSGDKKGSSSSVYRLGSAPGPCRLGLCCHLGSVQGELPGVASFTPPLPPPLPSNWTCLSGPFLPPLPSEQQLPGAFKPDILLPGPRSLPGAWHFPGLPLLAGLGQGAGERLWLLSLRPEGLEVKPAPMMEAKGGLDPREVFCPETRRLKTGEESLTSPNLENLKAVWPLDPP
# Outline: as §1
# ETS2 = molecular target: T5, ETS2 (Homo sapiens, UniProt P15036 1-469)
# T5 sequence: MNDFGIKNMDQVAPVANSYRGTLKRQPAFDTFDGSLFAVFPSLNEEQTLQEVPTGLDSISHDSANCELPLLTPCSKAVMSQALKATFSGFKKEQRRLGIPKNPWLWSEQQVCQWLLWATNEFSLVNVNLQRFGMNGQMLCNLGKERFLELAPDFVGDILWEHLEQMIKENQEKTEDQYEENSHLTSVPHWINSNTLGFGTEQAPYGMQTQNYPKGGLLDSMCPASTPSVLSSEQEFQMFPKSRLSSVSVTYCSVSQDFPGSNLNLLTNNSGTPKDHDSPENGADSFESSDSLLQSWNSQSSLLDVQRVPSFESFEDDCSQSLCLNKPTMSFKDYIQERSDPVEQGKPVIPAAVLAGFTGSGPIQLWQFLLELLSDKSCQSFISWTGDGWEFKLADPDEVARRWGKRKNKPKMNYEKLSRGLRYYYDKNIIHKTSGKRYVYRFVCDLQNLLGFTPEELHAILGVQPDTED
# Outline: as §1
# SPDEF = molecular target: T6, SPDEF (Homo sapiens, UniProt O95238 1-335)
# T6 sequence: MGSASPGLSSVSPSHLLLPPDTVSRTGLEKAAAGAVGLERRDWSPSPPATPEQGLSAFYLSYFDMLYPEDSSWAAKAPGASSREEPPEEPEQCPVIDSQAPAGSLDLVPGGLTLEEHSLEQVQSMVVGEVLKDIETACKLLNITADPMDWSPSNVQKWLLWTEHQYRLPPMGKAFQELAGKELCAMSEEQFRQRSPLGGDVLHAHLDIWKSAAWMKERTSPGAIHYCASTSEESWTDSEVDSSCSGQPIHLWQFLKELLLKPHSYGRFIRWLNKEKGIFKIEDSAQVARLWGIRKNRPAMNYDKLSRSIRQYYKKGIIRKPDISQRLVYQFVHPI
# Outline: as §1
# ETV7 = molecular target: T7, ETV7 (Homo sapiens, UniProt Q9Y603 1-341)
# T7 sequence: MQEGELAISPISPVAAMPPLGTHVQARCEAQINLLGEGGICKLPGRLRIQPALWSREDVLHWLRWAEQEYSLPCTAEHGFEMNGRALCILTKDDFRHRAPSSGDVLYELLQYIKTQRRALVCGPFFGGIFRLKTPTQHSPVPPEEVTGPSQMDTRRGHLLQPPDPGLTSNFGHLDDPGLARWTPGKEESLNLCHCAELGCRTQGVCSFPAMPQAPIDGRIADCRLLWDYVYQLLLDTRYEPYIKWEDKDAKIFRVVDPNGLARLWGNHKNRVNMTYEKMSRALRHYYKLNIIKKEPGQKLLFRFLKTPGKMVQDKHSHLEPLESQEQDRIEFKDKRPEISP
# Outline: as §1
# ETV3 = molecular target: T8, ETV3 (Homo sapiens, UniProt P41162-2 1-143)
# T8 sequence: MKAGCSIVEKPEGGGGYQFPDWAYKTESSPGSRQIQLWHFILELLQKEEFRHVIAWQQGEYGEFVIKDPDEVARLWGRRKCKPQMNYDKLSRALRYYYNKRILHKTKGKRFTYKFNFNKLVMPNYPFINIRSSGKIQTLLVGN
# Outline: as §1
# ETV6 = ETV6 (Homo sapiens, UniProt P41212 1-452)
# Chain of ETV6 (P41212 whole entry): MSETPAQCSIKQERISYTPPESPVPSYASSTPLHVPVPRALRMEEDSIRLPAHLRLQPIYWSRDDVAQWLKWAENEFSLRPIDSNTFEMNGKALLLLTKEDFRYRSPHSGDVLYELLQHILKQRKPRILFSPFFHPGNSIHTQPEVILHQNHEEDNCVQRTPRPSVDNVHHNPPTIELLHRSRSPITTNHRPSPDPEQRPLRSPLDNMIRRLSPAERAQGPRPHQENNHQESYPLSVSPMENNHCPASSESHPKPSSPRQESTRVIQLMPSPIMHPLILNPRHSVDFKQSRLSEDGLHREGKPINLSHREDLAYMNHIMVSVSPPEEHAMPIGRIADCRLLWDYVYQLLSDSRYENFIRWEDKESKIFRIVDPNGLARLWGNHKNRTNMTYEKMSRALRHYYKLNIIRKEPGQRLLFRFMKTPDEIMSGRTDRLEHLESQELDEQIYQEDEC
# Outline: as §1
sequence,measurement,setting,value
ATGCCA,binding signal,ETV2,"1.06 fold enrichment (6-mer frequency, TF over GST control)"
same,binding signal,ELF3,"1.09 fold enrichment (6-mer frequency, TF over GST control)"
same,binding signal,ETV1,"1.02 fold enrichment (6-mer frequency, TF over GST control)"
same,binding signal,ERF,"1 fold enrichment (6-mer frequency, TF over GST control)"
same,binding signal,ETV3L,"1.02 fold enrichment (6-mer frequency, TF over GST control)"
same,binding signal,ETS2,"1.03 fold enrichment (6-mer frequency, TF over GST control)"
same,binding signal,SPDEF,"1.04 fold enrichment (6-mer frequency, TF over GST control)"
same,binding signal,ETV7,"1.08 fold enrichment (6-mer frequency, TF over GST control)"
same,binding signal,ETV3,"1.13 fold enrichment (6-mer frequency, TF over GST control)"
same,binding signal,ETV6,"1.05 fold enrichment (6-mer frequency, TF over GST control)"
